# Assay outcomes as filed in PubChem.
# B2AR arrestin: recruits beta-arrestin to the human beta2-adrenergic receptor; P07550; beta-arrestin recruitment to beta2AR, cell-based reporter; Potency, µM (series often up to 46.1 µM), inactives show at the top dose activation, usual class: activators; hit rate 0.02% among 330,000; AID 492947;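 note: 0% = DMSO controls and full agonism = EC100 isoproterenol or metaproterenol; nearly all actives have a fitted effect of over 65% in size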
# VP16 counter: Gal4-VP16 reporter inhibition counter-screen. AID 2546. Potency, µM (highest dose often 53.6 µM), for inactives: top-dose activity, negative = inhibition, most hits filed as inhibitors. hit rate 3.5% among 310,000. Drosophila S2 Gal4-VP16 UAS-luciferase, luminescence, 20 h;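 note: Gal4-VP16 expression switched on by copper sulfate through the metallothionein promoter; nearly all actives have a fitted effect of over 50% in size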
# RORg inh: ROR gamma (mouse) transcription inhibition; P51450; Potency, µM (series often up to 53.6 µM), without a hit: at the highest dose activity change, negative = inhibition, actives largely listed as inhibitors; hit rate 5.4% among 310,000; Drosophila S2 Gal4-RORgamma UAS-luciferase reporter, 20 h; note: nearly all actives have a fitted effect of over 60% in size
#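 Drosophila Schneider cells stably carrying a metallothionein-driven Gal4 DBD–ROR gamma fusion and a UAS-Photinus luciferase reporter were exposed to compound for 1 hr, then induced with copper sulfate (700 uM final) for 20 hr at ambient temperature before luminescence reading.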
# NPSR antag: blocks cAMP signaling of the human neuropeptide S receptor; CHO-NPSR cells, cAMP TR-FRET, antagonist mode; hit rate 1% among 220,000; AID 1461; Potency, µM (highest dose often 38.3 µM), inactives show at the highest dose activity change, negative = inhibition, usual class: inhibitors; Q6W5P4; note: nearly all actives have a fitted effect of over 50% in size
# Target sequence (Q6W5P4 whole entry, looked up): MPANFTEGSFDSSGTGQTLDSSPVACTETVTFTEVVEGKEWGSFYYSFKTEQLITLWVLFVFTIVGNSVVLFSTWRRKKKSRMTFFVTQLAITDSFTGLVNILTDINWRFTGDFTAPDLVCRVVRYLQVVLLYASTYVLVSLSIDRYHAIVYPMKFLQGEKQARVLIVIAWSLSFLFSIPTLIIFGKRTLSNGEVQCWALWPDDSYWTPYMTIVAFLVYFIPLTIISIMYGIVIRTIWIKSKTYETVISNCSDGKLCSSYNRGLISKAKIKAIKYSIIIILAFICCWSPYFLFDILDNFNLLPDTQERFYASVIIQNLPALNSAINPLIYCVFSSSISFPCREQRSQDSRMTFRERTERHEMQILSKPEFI
# Starred values were filed as active, the others as inactive; ? = inconclusive; . = not tested or not shown; [ ] = dose if it differs, or a comment. Compounds with a hit are over-represented: about 5.7% of the library has one in this group of screens. Calls come from the whole dose curve; as a rule, active = well fitted curve in the direction sought with a large enough effect; inconclusive = small, poorly fitted or top-dose-only effect, or another doubt; inactive = no such curve, though single readings can be large; an effect the other way counts as inactive or inconclusive. Unless noted, % is set by controls: 0 for no effect and ±100 for the full control effect; potency is the fitted concentration of half-maximal effect.
SMILES,B2AR arrestin,VP16 counter,RORg inh,NPSR antag
FC(F)(F)c1ccc(Cl)c(NC(=S)N/N=C/c2ccccc2Cl)c1,0%,?,2.2µM*,-2%
[O-]/C(=C(\C(=S)Nc1cccc2ccccc12)[n+]1ccccc1)c1ccc(Cl)s1,-1%,?,20µM*,-10%
O=C(Nc1ccccc1F)Nc1cc(S(=O)(=O)N2CCOCC2)ccc1N1CCCC1,0%,14%,21%,-24%
COc1ccc(C(=O)N/N=C(/C)c2ccc(N3CCCCC3)cc2)cc1,10%,-1%,-17%,7%
C=Cc1ccc(S(=O)(=O)O)cc1,.,6%,-13%,.
COCCCNC(=S)N/N=C/c1ccc(N(C)C)cc1,6%,7.1µM*,2.8µM*,-14%
COCCn1c(=O)c(-c2ccccc2)nc2cnc(Nc3cccc(OC)c3)nc21,.,-2%,27%,.
NCC1O[C@@H](OC2C(N)C[C@H](N)[C@@H](O[C@H]3OC(CO)C(O)C(N)C3O)C2O)C(O)C(O)C1O (some centres undefined),.,7%,1%,.
COc1cc(CNn2cn[nH]c2=S)cc(Cl)c1OCc1ccccc1,-1%,?,3.5µM*,-12%[46.1 µM]
CCOC(=O)c1ccc(NC(=O)c2nc[nH]c2C(=O)N[C@@H](Cc2ccccc2)C(=O)OC(C)(C)C)cc1,0%,7.1µM*,2.8µM*,?
O=C(N/N=C/c1cc([N+](=O)[O-])ccc1O)C12CC3CC(CC(C3)C1)C2,0%,0.71µM*,?,-35%
Cc1ccc(-n2nc3c([n+]2[O-])CCc2c-3no[n+]2[O-])cc1,0%,?,-11%,-14%[46.1 µM]
Cc1cnc(C(=O)N2CCCC(C(=O)c3ccc(C(C)(C)C)cc3)C2)cn1 (centres undefined),3%,-4%,-20%,15%
COc1ccc(N=C(C)C2=C(O)c3ccccc3C2=O)cc1,0%,?,-41%,5%
Cc1nc(NC(=S)NC(=O)c2ccccc2)sc1C,0%,?,1.3µM*,-43%
O=C(Oc1c(Cl)cc(Cl)c2cccnc12)c1ccco1,?,?,0.28µM*,?
CC(C)(C)c1ccc(N2C[C@@H](COc3ccc(C(=O)O)cc3)CC2=O)cc1,.,-7%,0%,.
CCc1ccc(/C=N/NC(=O)c2cc(C3CC3)nc3ccccc23)s1,0%,1.8µM*,1.3µM*,-1%[46.1 µM]
COC(=O)C/C=C\[C@H](C)[C@@H](OC)c1ccccc1Br,.,-3%[10 µM],-2%[10 µM],.
Cc1ccc2nc(NCCN)c3ncc(C)n3c2c1,.,?,-26%,.
O=C(/C=C/c1ccccc1Cl)Nc1cccc(S(=O)(=O)NC2=NCCCCC2)c1,0%,-11%,?,-2%
CCOc1ccc(-c2nnc(NC(=O)c3ccc(OCC(C)C)c(OC)c3)o2)cc1,0%,0.025µM*,0.028µM*,3%[46.1 µM]
CC1(C)Cc2c(C#N)c(N3CCN(C(=O)c4ccco4)CC3)nc(-c3ccco3)c2CS1,0%,2%,?,10µM*
CCN1CCN(Cc2c3ccccc3cc3ccccc23)CC1,-1%,2%,1%[1.91 µM],.
COc1ccc(/C(C)=N/Nc2nncc3ccccc23)cc1,0%,-11%,?,.
SMILES,B2AR arrestin,VP16 counter,RORg inh,NPSR antag
CCCCOc1ccc(C(=O)CCN2CCCCC2)cc1,3%,14µM*,?,12%
C/C(=N\NC(=O)CSc1nc2ccccc2o1)c1cccc(O)c1,0%,-5%,18%,4%
Nc1nonc1-n1nnc(C(=O)N/N=C/c2cc(Br)cs2)c1-c1ccccc1,0%,5µM*,6.3µM*,.
O=C(O)CCCNC(=O)OCc1ccccc1,4%,6.3µM*,?,-13%[46.1 µM]
Cc1ccc(O)c(C(=O)CC(=O)c2cccc(F)c2)c1,0%,7.1µM*,7.9µM*,?
CN(CC(=O)Nc1ccccc1Cl)C(=O)CN1C(=O)C2CC=CCC2C1=O (centres undefined),0%,.,.,.
Cc1c(C(=O)N2CCOCC2)sc(NC(=O)c2ccc([N+](=O)[O-])cc2)c1C#N,0%,1%,14%,.
CC1CC2=C(NC(=S)NC2c2ccccc2F)/C(=C/c2ccccc2F)C1 (centres undefined),0%,6.3µM*,2.8µM*,?
Cc1cccc(NC(=S)NC2CC3C=CC2C3)c1 (centres undefined),0%,11µM*,5µM*,-8%
COCCCNC(=S)Nc1cc(C)c(C)cc1C,-1%,35µM*,7.1µM*,9%
O=C(O)c1cccnc1SCc1cccc(Br)c1,-1%,-7%,28%,.
OCC#CCSc1nnc(-c2ccc(Br)cc2)o1,-1%,?,?,2%[46.1 µM]
COc1ccc(C2CC(=O)N(C)c3ccccc3S2)cc1OC (centres undefined),0%,?,7.9µM*,20%
O=C(CC1S/C(=N/N=C/C=C/c2ccccc2)NC1=O)Nc1ccc(Cl)c(Cl)c1 (centres undefined),-1%,7.9µM*,5.6µM*,-4%
S=c1[nH]nc(-c2cccnc2)n1/N=C/C=C/c1ccccc1,0%,?,4.5µM*,-20%
O=C1C(C=Nc2ccccc2)=C(O)c2ccccc21,0%,11µM*,?,-24%[46.1 µM]
NC(=S)NC(=O)c1ccccc1,0%,-1%,-25%,-23%
CCN(CC(=O)Nc1c(F)cccc1F)C(=O)CCSc1ccc(F)cc1,0%,.,.,.
CC(C)c1ccc(NC(=O)c2snc3ccc(Cl)cc23)cc1,0%,0%,?,-40%
O=C(O)CCCN1C(=O)/C(=C/c2cn(-c3ccccc3)nc2-c2cccs2)SC1=S,-1%,?,-24%,3.2µM*
COc1ccc(CNS(=O)(=O)c2ccc3c(c2)CCN3C(=O)C2CC2)cc1,-1%,16µM*,-8%,-3%[46.1 µM]
S=C(NCCOCCOCCNC(=S)Nc1ccccc1)Nc1ccccc1,0%,?,5µM*,5%
O=C(CSc1ccccc1)NC1=NCCS1,4%,4%,-8%,0%
Cc1ccc(C)c(NC(=S)NCCc2ccc(F)cc2)c1,0%,3.2µM*,2.5µM*,-16%[46.1 µM]
CC1=NN(C(=O)c2ccc(C)cc2)C(O)(C(F)(F)OC(F)(F)F)C1 (centres undefined),-1%,11µM*,6.3µM*,2%[46.1 µM]
O=C(Nc1nc2c(s1)CCCC2)c1ccc2ncsc2c1,0%,?,1.8µM*,?
OCCC1CN(C/C=C/c2ccco2)CCN1Cc1ccccc1 (centres undefined),-1%,0%,-6%,.
O=C(N/N=C/c1ccc[nH]1)c1cccc(Br)c1,-2%,5.6µM*,2.8µM*,2%
Cc1cccc(/C=N/NC(=O)c2cc(C3CC3)nc3ccccc23)n1,0%,?,?,.
CCOC(=O)N1CCN(C(=O)/C(=C/c2ccc(F)cc2)NC(=O)c2ccccc2)CC1,0%,.,.,.
